# Measurements taken from ChEMBL document CHEMBL1201862, “PubChem BioAssay data set” (2004).
# Hit rate of the full screen: of about 55,000 sequences, about 5,800 (11%) were called active. No stated cut-off is given here; in the data, active = GI50 up to about 1.1 µM and inactive = higher. This excerpt belongs to a sample that is enriched for actives. Potency and affinity values are given separately.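 All cell lines were grown in 96-well plates and treated with compound for 48 hours. At the GI50, growth is halved.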
# System: CCRF-CEM
# Assay: NCI tumour cell line growth inhibition, 48 h
row,Substance,GI50
1,"mu-(1,7-nanodiamine-N,N')bis-(cis-aminedichloroplatimum (II)), CHEMBL2146215",925 nM
2,"[Bis(aminomethyl)diethylsilane]tetrachloroplatinum(IV), CHEMBL2146203",283 nM
3,"[Bis(aminomethyl)tetramethylenesilane]dichloropaltinum(II), CHEMBL2146205",1560 nM
4,"[Bis(aminomethyl)pentamethylenesilane]dichloropaltinum(II), CHEMBL2146202",202 nM
5,"[Bis(aminomethyl)dimethylsilane]dichloroplatinum (II), CHEMBL2146201",3660 nM
6,"[Bis(aminomethyl)pentamethylenesilane]tetrachloropaltinum(IV), CHEMBL2146204",95.3 nM
7,"ACRIFLAVINE HYDROCHLORIDE, CHEMBL5219995",233 nM
8,"CISPLATIN, CHEMBL11359",1120 nM
9,"[Bis(aminomethyl)ethylmethylsilane]tetrachloroplatinum(IV), CHEMBL2146192",381 nM
10,"[Bis(aminomethyl)tetramethylenesilane]tetrachloropaltinum(IV), CHEMBL2146189",246 nM
11,"cis-Bis[[(trimethylsilyl)methyl]amino]tetrachloroplatinum(IV), CHEMBL2146191",1230 nM
12,"[Bis(aminomethyl)dimethylsilane]tetrachloroplatinum(IV), CHEMBL2146190",805 nM
